Records with an inconclusive call do not appear. Values without a mark were called inactive. Activity calls are given as the source filed them. Calls come from the whole dose curve; as a rule, active = well fitted inhibition curve with a large enough effect; inconclusive = small, poorly fitted or top-dose-only effect; inactive = no such curve, though single readings can be large or run the other way.

The target of one assay is Retinaldehyde dehydrogenase 3 (Homo sapiens) (UniProt P47895). Nature of the assay: qHTS for Inhibitors of the Aldehyde Dehydrogenase Family (ALDH1A3) Validation screen (AID 2061312). Note: % is set by controls: 0 for no effect and ±100 for the full control effect; nearly all actives have a fitted effect of over 45% in size. The following applies: ALDH1A3 enzyme inhibition qHTS validation, fluorescence; series mostly up to 84.7 µM; activity change, negative = inhibition: at the top concentration. On the technique in general: Quantitative high-throughput screening tests each substance at several concentrations.
For `C[C@@H](c1ncncc1F)[C@](O)(Cn1cncn1)c1ccc(F)cc1F`, the “activity change, negative = inhibition” value is -17.7% [at 42.4 µM].
The same measure, in the same setting: then `CN1CCC(=C2c3ccccc3CC(=O)c3sccc32)CC1`, with -2.93% [at 42.4 µM].
Still for that read-out and setting: then `CC12CC3CC(C)(C1)CC(N)(C3)C2`, with 3.2% [at 42.4 µM]; and `CC(C(=O)O)c1cccc(C(=O)c2ccccc2)c1` (configuration not stated), with -30% [at 42.4 µM]; and `Nc1nnc(-c2cccc(Cl)c2Cl)c(N)n1`, with 22.5% [at 42.4 µM].
For the compound `CNC[C@H](O)c1cccc(O)c1`, the “activity change, negative = inhibition” value is 11.2% [at 42.4 µM].
`NC(=O)c1ncn([C@@H]2O[C@H](CO)[C@@H](O)[C@H]2O)n1`: the “activity change, negative = inhibition” value is 10.9% [at 42.4 µM].
For the compound `CC(C)(C)NCC(O)c1ccc(O)c(CO)c1` (configuration not stated), the “activity change, negative = inhibition” value is 14.6% [at 42.4 µM].
Still for that read-out and setting: for `COC(=O)Nc1nc2ccc(C(=O)c3cccs3)cc2[nH]1` the value was 11% [at 42.4 µM]; for `O=C1N(c2ccccc2)c2ccccc2C1(Cc1ccncc1)Cc1ccncc1`, 2.62% [at 42.4 µM]; for `Nc1nc2c(ncn2COCCO)c(=O)[nH]1`, 8.55% [at 42.4 µM].
Regarding `CCCCNc1cc(C(=O)O)cc(S(N)(=O)=O)c1Oc1ccccc1`, the “activity change, negative = inhibition” value is 40.1% [at 42.4 µM].
On to `CCCCS(=N)(=O)CCC(N)C(=O)O` (configuration not stated), for which the “activity change, negative = inhibition” value is -11.5% [at 42.4 µM].
Same read-out and setting: then `NC(=O)c1ncn([C@@H]2O[C@H](CO)[C@@H](O)[C@H]2O)c1O`, with -6.67% [at 42.4 µM]; and `NCCS(=O)(=O)O`, with 11.1% [at 42.4 µM].
Same read-out and setting: then `Cc1cnc(NC(=O)C2=C(O)c3ccccc3S(=O)(=O)N2C)s1`, with 5.96% [at 42.4 µM]; and `Nc1ncn([C@@H]2O[C@H](CO)[C@@H](O)[C@H]2O)c(=O)n1`, with 5.92% [at 42.4 µM].
The same measure, in the same setting: for `CN(CCOc1ccc(NS(C)(=O)=O)cc1)CCc1ccc(NS(C)(=O)=O)cc1` the value was 13.8% [at 42.4 µM].
On to `Cc1cc(Cl)ccc1OCCCC(=O)NO`, for which the “activity change, negative = inhibition” value was 13.5% [at 42.4 µM].

Tested on in another assay: not listed separately
Nature of the assay: BET inhibitor-based combinations targeting novel dependencies in MECOM-rearranged (r) AML: SET-2 cell line (AID 2202231).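 For viability: plate controls were DMSO treated cells for no effect and wells without cells for full effect.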 Note: nearly all actives have a fitted effect of over 35% in size. Note: potency is the fitted concentration of half-maximal effect. The following applies: SET-2 AML cells viability, CellTiter-Glo luminescence, 48 h; viability: active compounds read low, concentration not given here. The method, boiled down:
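Each compound was tested at eleven concentrations on cells seeded at 500/well. After two days' incubation, ATP-based luminescence reported viability; responses relative to DMSO and blank wells yielded AUC and cell-line-centred Z-AUC.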
Background: Cellular ATP, detected with luciferase, serves as a proxy for viable cell number.
On to `CCCc1c(OCCCOc2ccc(OCC(=O)O)cc2)ccc(C(C)=O)c1O`, for which the viability (as a rule, a read-out of living cells in per cent, often relative to untreated cells) is 119%.
Still for that read-out and setting: then `COc1ccc2[nH]cc(CCNC(C)=O)c2c1`, with 124%; and `CCC(C)N(C)C(=O)c1cc2ccccc2c(-c2ccccc2Cl)n1` (configuration not stated), with 102%; and `O=c1c(O)c(-c2ccc(O)cc2O)oc2cc(O)cc(O)c12`, with 122%.
In the case of `CC(C)NCC(O)c1ccc(NS(C)(=O)=O)cc1` (configuration not stated), the viability was 116%.
Still for that read-out and setting: then `COc1ccc(C2CNC(=O)C2)cc1OC1CCCC1` (configuration not stated), with 119%.
On to `O=C1CCC(N2C(=O)c3ccccc3C2=O)C(=O)N1` (configuration not stated), for which the viability is 112%.
As to `Nc1ncnc2c1ncn2[C@@H]1O[C@H](CO)[C@@H](O)[C@H]1O`, the viability was 126%.
Turning to `O=c1[nH]cc(F)c(=O)[nH]1`, the Potency is 10.5 µM (active).
For the compound `Cc1cccc(-c2[nH]ncc2-c2ccc3ncccc3n2)n1`, the viability was 105%.
The same measure, in the same setting: then `CCn1cc(C(=O)O)c(=O)c2cc(F)c(N3CCNC(C)C3)c(F)c21` (configuration not stated), with 95.2%; and `CNC[C@H](O)c1ccc(O)c(O)c1`, with 103%; and `Nc1nc2c(ncn2COC(CO)CO)c(=O)[nH]1`, with 113%.
With `NCCCCCC(=O)O`, the viability is 112%.
For `CC(C)NCC(O)COc1ccc(CCOCC2CC2)cc1` (configuration not stated), the viability is 115%.
As to `O=C(O)C1CCCN(CCC=C(c2ccccc2)c2ccccc2)C1` (configuration not stated), the viability was 117%.
Same read-out and setting: for `NS(=O)(=O)c1cc2c(cc1Cl)NC=NS2(=O)=O` the value was 111%.
For the compound `CCN(CC)CCNC(=O)c1c(C)[nH]c(/C=C2\C(=O)Nc3ccc(F)cc32)c1C`, the Potency was 16.6 µM (active).
On the same count and under the same terms, then `CN(C)C(=O)C(CCN1CCC(O)(c2ccc(Cl)cc2)CC1)(c1ccccc1)c1ccccc1`, with 14.8 µM (active).
For `CCOC(=O)C(C)(C)Oc1ccc(Cl)cc1`, the viability was 112%.
Still for that read-out and setting: then `COc1cccc(-c2cc(=O)c3ccccc3o2)c1N`, with 100%; and `C[C@@H](c1ncncc1F)[C@](O)(Cn1cncn1)c1ccc(F)cc1F`, with 105%; and `CN1CCC(=C2c3ccccc3CC(=O)c3sccc32)CC1`, with 112%.
In the case of `CC12CC3CC(C)(C1)CC(N)(C3)C2`, the viability is 110%.
Same read-out and setting: then `CC(C(=O)O)c1cccc(C(=O)c2ccccc2)c1` (configuration not stated), with 117%; and `Nc1nnc(-c2cccc(Cl)c2Cl)c(N)n1`, with 116%; and `CNC[C@H](O)c1cccc(O)c1`, with 112%.
As to `NC(=O)c1ncn([C@@H]2O[C@H](CO)[C@@H](O)[C@H]2O)n1`, the Potency was 20.9 µM (active).
As to `CC(C)(C)NCC(O)c1ccc(O)c(CO)c1` (configuration not stated), the viability is 115%.
For the compound `COC(=O)Nc1nc2ccc(C(=O)c3cccs3)cc2[nH]1`, the Potency was 0.209 µM (active).
For the compound `O=C1N(c2ccccc2)c2ccccc2C1(Cc1ccncc1)Cc1ccncc1`, the viability is 104%.
Take `Nc1nc2c(ncn2COCCO)c(=O)[nH]1`: the viability was 125%.
On the same count and under the same terms, for `CCCCNc1cc(C(=O)O)cc(S(N)(=O)=O)c1Oc1ccccc1` the value was 115%.
